In the supplement of paper PMC6555819:

System: FXR:RXRa (NR concentration 270 nM, RXRa partner concentration 90 nM)
Test: PBM binding z-score (relative to random genomic background probes); higher = stronger binding; sequences stand for … in GC…GCGATTGACAGCGTAGAATGAAGG
Summary of the method: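 Scanned fluorescence from custom Agilent 4×180K protein-binding microarrays was regression-normalized. Binding z-scores use random background probes as reference. Ligand-free nuclear receptor dimers were incubated on the arrays for 1 h and detected with antibodies against each partner (one per run).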

Sequence | PBM binding z-score
CGTCCAAGGTCATTGGAGGTCAGTGAAGACAGAT | 7.92
CCTTACGGGTCACTGACAGGTTATAGCGTTTGGA | 5.14
TAGCCTAGGTCATTCAGGGGCAAGTATAGAAAGC | 5.65
AGAATGAGGTTACCAAAGTTCAGGGAAACGCTTG | 3.73
ATATGTAGGTTATCTGGGGTCATTCAGACTAGGC | 6.16
GATATAGGGTCAGCTAGAGGCCAGAGTATGGAAA | 5.03
CCTTACGGGTCACGAGGTTGTAGCACGACGAGCG | 6.87
ATCGAAAGGTCGTGAGGTAAGTATACAGAAAGGC | 5.54
CCTAGCAGGCCAATCTAGGTCACTCAAGGCTTGA | 1.46
ACTTACGGGTCTACGAGGTTATAGCACGCGTATA | 0.283
CAAACTAGGTCACAAAAGGTCAAAGTCGAATGAC | 7.02
CCTACTGGGCCATTCAGAGGTCAATGATCATATG | 2.47
CGTCCAAGGTCAATGCTAGATCAGTGAAAGCATT | 6.47
ATCGAAAGGTCGACCAGGTGAGTATACACCGTTT | 4.91
AGAATGGGGTTACCAAAGATCAGGGAAACGCTTG | 3.7
CCTACGGGGCCACGAAAGGTCATTGATTCAGTGA | 4.71
CGTCAAACTTCAACTAAGGTAACGTAAAGCACGC | 0.562
CCTACTGGGCCACGAAAGGCCATTGATTCAGTGA | -0.0775
GGAACGAGGGCATTCGAGTTCATAGCATGGCGAT | 3.41
TCGCCTAGGTCATGGGCCAGTATACCACGCGAAC | 4.68

Sequence | PBM binding z-score
AGAATGAGGTTACCAAAGGTCAGGGAAACGCTTG | 6.02
TAGCCTAGGTCATTCAGGGGCCACTATAGAAAGC | 4.76
AATACAGGGTCATCGTAGGTCAGAGTACGCACAG | 7.7
CAAACTAGGTCACAGTGGTCAAAGTCCGTGCGTA | 4.01
CCTACTGGGTCACGAAAGGTCATTGATTCAGTGA | 6.45
TCTTGTAGATCAATAGAAGTTAAGAAAGTGCGCT | 0.718
TACCCTAGGTCATTGGGCCAGTATAGTACGCATC | 4.66
AGAATGAGGTTAAACGTAGATCAGGGAAGAAAGT | 4.05
CCGAGTTGGTCAAGGTCACACACGCTATAGGTAC | 4.37
CCTACTGGACCAAGGTCATTGATCAGTCAAAGCA | 3.24
CCTAGTTGGTCAAGGTCACATACGCTATAGGTAC | 3.98
ATCTCTAGGTTAAGATAGTTCAGTGAATGCAAAT | 0.821
AGAATGAGGTTAAGTTCAGGGAAACAGAATACAT | 4.05
TAGCCTAGTTCATGCGGGCCAGTATAGTGTCGGC | -0.33
TAGCCTAGGTCATGGGCCAGTGTACCACGCGAAC | 4.82
ATATGTAGGTTAACTGGGGTCATTCAGACTAGGC | 5.59
CCTTACGGGTCAAGGTTATAGCCCGGGTGGTACG | 5.51
CGTCCAAGGTCATATGAGGTCAGTGAAGACAGAT | 7.7
TAGCCTAGGTCGTTCAGGGGCCAGTATAGAAAGC | 0.616
TAGCCTAGGTCATGCGGGCCAATATAGTGTCGGC | 4.22
